Reference: PubChem BioAssay

tested on: Human papillomavirus type 1a protein E7 (residues 44-93); assay: small molecules binding HPV E7 44-93 – biochemical, small-molecule microarray, residues 44-93, 635 nm fluorescence, primary screen (AID 1108); details: fluorescence 635 nm, higher = more signal;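 also: E7 fragment applied at 1 µg/mL in TBST for 1 h at 4 C; score combines spot fluorescence with its signal to noise ratio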

First: CC(CO)N1C(=O)[C@@H]2C3C(=O)OCCC/C=C\[C@H]3OC23C=CCN(C(C)(C)C)C(=O)[C@@H]13 (stereo not given in full)
Second: C[C@H]1C2[C@H](Cc3ccccc3)NC(=O)[C@]23C(=O)N[C@H](Cc2ccccc2)C(=O)N2CCC[C@H]2C(=O)NC/C=C\C/C=C/C3[C@@H]2O[C@]12C (stereo not given in full)
The composite z-score of the first is lower: -0.898 for the first, -0.355 for the second.

Compared with CN1C(=O)C2C=CC(C(O)c3ccccc3)N(N(c3ccccc3)c3ccccc3)C2C1=O (stereo not given), CC(C)C(O)C1C=CC2C(=O)N(c3ccccc3)C(=O)C2N1Nc1ccc([N+](=O)[O-])cc1 (stereo not given) is higher in composite z-score: -0.364 for the first, 1.2 for the second.

First: C=CCOC(=O)[C@H]1[C@@H]2C(=O)O[C@@H](c3ccccc3)[C@@H](c3ccccc3)N2[C@@H](c2ccc(OCCOC(=O)[C@@H]3C[C@@H]4C(=O)N[C@@H](CCCCNC(C)=O)C(=O)N4[C@@H]3c3ccc(O)cc3)cc2)[C@]12C(=O)Nc1ccccc12
Second: COC(=O)C(CC#Cc1ccc2c(c1)[C@]1(C(=O)N2)[C@H](C(=O)Nc2nc3ccccc3s2)[C@H]2C(=O)O[C@H](c3ccccc3)[C@H](c3ccccc3)N2[C@@H]1c1ccc(O)cc1)C(=O)OC
The composite z-score of the first is lower: 1.32 for the first, 1.45 for the second.

First: CC(C)C(O)C1C=CC2C(=O)NC(=O)C2N1Nc1ccc(Cl)cc1Cl (stereo not given)
Second: CC(C)C[C@@H]1NC(=O)[C@@H]2C[C@H](C(=O)NCc3ccc(F)cc3)[C@H](c3cccc(OCCO)c3)N2C1=O
The composite z-score of the first is lower: -0.898 for the first, 0.0179 for the second.

First: CCCC[C@H]1OB(O)C[C@H]2C1=C(COC)C[C@H]1C(=O)N(C)C(=O)[C@H]12
Second: COCCOC(=O)N1C(=O)[C@@]2(c3cc(C#Cc4ccc(OC)cc4)ccc31)[C@H](c1ccccc1OCCO)N1[C@H](c3ccccc3)[C@H](c3ccccc3)OC(=O)[C@H]1[C@@H]2C(=O)NC[C@H](O)c1ccccc1
The composite z-score of the first is lower: 0.343 for the first, 1.44 for the second.
